Data on one compound can be found in PubChem BioAssay AID2284156 (EPA ToxCast).

Molecules are shown by their SMILES. The source made the active and inactive calls. The calls were made as follows: active = hit-call score of the fitted dose curve at least 0.9, where 1 is the maximum; inactive = score below 0.9.

Chain of Muscarinic acetylcholine receptor M5 (Homo sapiens) (P08912 whole entry, looked up): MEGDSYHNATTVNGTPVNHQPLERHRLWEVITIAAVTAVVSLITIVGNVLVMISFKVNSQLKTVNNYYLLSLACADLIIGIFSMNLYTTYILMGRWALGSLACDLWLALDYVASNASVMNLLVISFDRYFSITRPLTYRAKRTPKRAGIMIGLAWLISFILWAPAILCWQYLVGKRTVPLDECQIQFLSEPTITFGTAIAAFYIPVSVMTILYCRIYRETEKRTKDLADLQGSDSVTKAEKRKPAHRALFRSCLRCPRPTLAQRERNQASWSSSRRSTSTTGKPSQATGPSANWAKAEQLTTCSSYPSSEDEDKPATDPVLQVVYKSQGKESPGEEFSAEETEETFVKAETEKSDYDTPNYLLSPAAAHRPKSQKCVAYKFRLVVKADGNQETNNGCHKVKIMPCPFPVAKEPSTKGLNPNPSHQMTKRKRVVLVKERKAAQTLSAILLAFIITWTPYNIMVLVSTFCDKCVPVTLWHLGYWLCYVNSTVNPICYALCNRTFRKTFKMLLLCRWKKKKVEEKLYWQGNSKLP

This assay has as its target Muscarinic acetylcholine receptor M5 (Homo sapiens) (UniProt P08912). Description: ERF_FR_GPCR_hCHRM5: Eurofins (ERF) G Protein-Coupled Receptor (GPCR) Radioligand Binding LeadHunter Assay for human Muscarinic Acetylcholine Receptor M5 Antagonism, conducted at France lab site. As to the method:
ERF_FR_GPCR_hCHRM5 is a biochemical, single-readout assay that uses extracted gene-proteins in a cell-free assay. Measurements were taken 1 hour after chemical dosing in a 96-well plate. See M5 Human Acetylcholine (Muscarinic) GPCR Binding (Antagonist Radioligand) Assay, Cerep.ERF_FR_GPCR_hCHRM5 is an assay component calculated from the ERF_FR_GPCR_hCHRM5 assay. It is designed to measure radioligand binding using a type of binding reporter as detected by scintillation counting with radiometry technology.Data from the assay component ERF_FR_GPCR_hCHRM5 was analyzed at the assay endpoint, ERF_FR_GPCR_hCHRM5, in the positive analysis fitting direction relative to DMSO as the negative control and baseline of activity. Using a type of binding reporter, loss-of-signal activity can be used to understand changes in binding as they relate to gene CHRM5. To generalize the intended target to other relatable targets, this assay endpoint is annotated to the gpcr intended target family, where the subfamily is acetylcholine (Muscarinic).
Human cells are incubated for 60 minutes at room temprature with [3H]4-DAMP ligand (0.3 nM) and 4-Damp methiodide as control inhibitor.Test Sample Requirements: Minimum for 1) Screen: 60 ul of 10 mM stock -OR- 1 mg (pre-weighed) for 10 uM final testing. 2) Dose Response: 90 ul of 10 mM stock -OR- 1 mg (pre-weighed) for a top concentration at 10 uM.
As for `O=C(/C=C/c1ccc(O)cc1)CC(=O)/C=C/c1ccc(O)cc1`, the compound was called inactive.
